{
  "source": "the supplement of paper PMC3334620",
  "note": "Over roughly 33,000 sequences, “E-score (-0.5 to 0.5)” has its median near -0.017; the highest 2% begin near 0.3. The entries come from a sample that favours the highest values as a whole.",
  "data": [
    {"biological_target": "T1, Sut1 (UniProt P53032)", "T1 sequence": "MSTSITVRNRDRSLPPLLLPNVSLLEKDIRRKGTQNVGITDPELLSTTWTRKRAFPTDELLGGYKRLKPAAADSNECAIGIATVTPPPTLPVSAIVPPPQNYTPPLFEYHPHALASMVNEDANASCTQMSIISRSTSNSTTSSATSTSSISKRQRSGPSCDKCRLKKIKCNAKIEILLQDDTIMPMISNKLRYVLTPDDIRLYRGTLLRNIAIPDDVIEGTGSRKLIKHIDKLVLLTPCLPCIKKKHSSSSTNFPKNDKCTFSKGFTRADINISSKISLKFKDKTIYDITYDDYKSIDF", "experiment": "PBM E-score (8-mer binding enrichment) (E-score (-0.5 to 0.5)); higher = stronger / more preferred TF binding", "details": "protein concentration: 200 nM; construct: GST-full length", "outline": "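Using PURExpress in vitro transcription/translation, GST-tagged yeast transcription factors were made in full-length or DNA-binding-domain form. These were applied at about 100-200 nM to double-stranded universal all-10-mer Agilent arrays, and bound protein was detected with fluorescent anti-GST. Scans were normalised with masliner before the Universal PBM Analysis Suite assigned E-scores to ungapped eight-base words pooled with their reverse complements.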", "values": [
      {"sequence": "CATGTCCA", "PBM E-score": 0.0978},
      {"sequence": "AAGTCCGC", "PBM E-score": 0.486},
      {"sequence": "CGCGACAG", "PBM E-score": -0.283},
      {"sequence": "GACTATGC", "PBM E-score": 0.0066},
      {"sequence": "AGTGGCGA", "PBM E-score": 0.0883},
      {"sequence": "CGCAATGA", "PBM E-score": -0.0747},
      {"sequence": "ACCCCGAG", "PBM E-score": 0.382},
      {"sequence": "AGGACTGC", "PBM E-score": -0.334},
      {"sequence": "AATAAATA", "PBM E-score": 0.374},
      {"sequence": "CTTCGGAA", "PBM E-score": 0.335},
      {"sequence": "CACTTTAA", "PBM E-score": 0.157},
      {"sequence": "ACCAACAT", "PBM E-score": 0.0524},
      {"sequence": "AGATGAGC", "PBM E-score": -0.0376},
      {"sequence": "ATATAAAT", "PBM E-score": 0.325},
      {"sequence": "CGAGTATA", "PBM E-score": 0.0489},
      {"sequence": "GGGCGTGA", "PBM E-score": -0.182},
      {"sequence": "ACCGGCGA", "PBM E-score": -0.0414},
      {"sequence": "CAGGCCTG", "PBM E-score": 0.0399},
      {"sequence": "TATGCTGA", "PBM E-score": 0.175},
      {"sequence": "CGCTCGGA", "PBM E-score": 0.29},
      {"sequence": "AGTATATC", "PBM E-score": 0.12},
      {"sequence": "CATCTTCG", "PBM E-score": -0.0746},
      {"sequence": "AACAGAGA", "PBM E-score": -0.0653},
      {"sequence": "AACGGAGT", "PBM E-score": 0.478},
      {"sequence": "TAACGGAA", "PBM E-score": 0.309},
      {"sequence": "GCGCTAAC", "PBM E-score": -0.0641},
      {"sequence": "CAAGATTA", "PBM E-score": 0.132},
      {"sequence": "ATAACGGG", "PBM E-score": 0.0139},
      {"sequence": "ACTGTGTA", "PBM E-score": 0.0481},
      {"sequence": "AACGGAGA", "PBM E-score": 0.359},
      {"sequence": "CTTATAAA", "PBM E-score": 0.181},
      {"sequence": "CGTCCTTA", "PBM E-score": -0.176},
      {"sequence": "ACCTCCGT", "PBM E-score": 0.165},
      {"sequence": "GTCCGAGA", "PBM E-score": 0.428},
      {"sequence": "GACGGTCA", "PBM E-score": -0.253},
      {"sequence": "AGCCTTTG", "PBM E-score": -0.165},
      {"sequence": "CACCCCGA", "PBM E-score": 0.134},
      {"sequence": "TAATATTA", "PBM E-score": 0.313},
      {"sequence": "ATGTCCGA", "PBM E-score": 0.45},
      {"sequence": "ATCAAACG", "PBM E-score": 0.132},
      {"sequence": "GCTATATA", "PBM E-score": 0.118},
      {"sequence": "AGTCCAAA", "PBM E-score": 0.169},
      {"sequence": "CCGGAGTA", "PBM E-score": 0.49},
      {"sequence": "ATATCCAA", "PBM E-score": 0.158},
      {"sequence": "ATTCCGTC", "PBM E-score": 0.143},
      {"sequence": "AGCTGCAG", "PBM E-score": 0.0539},
      {"sequence": "AAAACGCA", "PBM E-score": -0.0411},
      {"sequence": "CAATCTCC", "PBM E-score": 0.312},
      {"sequence": "CGACCGGA", "PBM E-score": 0.191},
      {"sequence": "CAGACGAC", "PBM E-score": -0.213},
      {"sequence": "ACCTTCGC", "PBM E-score": -0.0159},
      {"sequence": "CATCTGAA", "PBM E-score": 0.0794},
      {"sequence": "CGGAGTAA", "PBM E-score": 0.483},
      {"sequence": "GGCCCGCA", "PBM E-score": -0.113},
      {"sequence": "ACTCCCTG", "PBM E-score": -0.173},
      {"sequence": "AATTCCAA", "PBM E-score": 0.21},
      {"sequence": "GCCGGAGC", "PBM E-score": 0.284},
      {"sequence": "AAACCTTA", "PBM E-score": 0.203},
      {"sequence": "GACACCGC", "PBM E-score": -0.0517},
      {"sequence": "CAATTTTA", "PBM E-score": 0.234},
      {"sequence": "CAAGGAGA", "PBM E-score": 0.0606},
      {"sequence": "CATTTCAA", "PBM E-score": 0.275},
      {"sequence": "ATTTTGTA", "PBM E-score": 0.318},
      {"sequence": "CGGCCGCC", "PBM E-score": -0.05},
      {"sequence": "ATCCGATA", "PBM E-score": 0.215},
      {"sequence": "AAGATCAA", "PBM E-score": 0.0587},
      {"sequence": "ACACGGAG", "PBM E-score": 0.409},
      {"sequence": "ACTCGAGT", "PBM E-score": 0.0517},
      {"sequence": "AGTGGATG", "PBM E-score": -0.0759},
      {"sequence": "ATTATTAC", "PBM E-score": 0.278},
      {"sequence": "GGAAATAA", "PBM E-score": 0.24},
      {"sequence": "ACCATGAG", "PBM E-score": -0.166},
      {"sequence": "ATACAAAT", "PBM E-score": 0.312},
      {"sequence": "AGAGAGCG", "PBM E-score": -0.0777},
      {"sequence": "AACTAGGA", "PBM E-score": 0.0329},
      {"sequence": "AGCGGAGA", "PBM E-score": 0.325},
      {"sequence": "GGTCTCGA", "PBM E-score": 0.00072},
      {"sequence": "CAGCTCCC", "PBM E-score": -0.181},
      {"sequence": "AATAATAG", "PBM E-score": 0.157},
      {"sequence": "CATTCGGA", "PBM E-score": 0.392},
      {"sequence": "CCCTGGTA", "PBM E-score": -0.336},
      {"sequence": "ACGTCTCA", "PBM E-score": -0.0462},
      {"sequence": "GCTGAAGA", "PBM E-score": -0.00656},
      {"sequence": "CGCCGGTC", "PBM E-score": -0.0721},
      {"sequence": "GTCAGGAC", "PBM E-score": -0.206},
      {"sequence": "ACCAGCTG", "PBM E-score": -0.203},
      {"sequence": "GAGAATGC", "PBM E-score": 0.0169},
      {"sequence": "ACGCTGTA", "PBM E-score": -0.0391}
    ]}
  ]
}
